# From PubChem
# CHT block: inhibitors of human choline transporter CHT | CHT-expressing cells, membrane potential dye, choline response; hits give low values | AID 488975, 2010 | B-score at 10 µM | 310,000 tested, 0.86% active | High affinity choline transporter 1 (Homo sapiens), Q9GZV3;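 active = B-score over 3 SD under the library average, and starting fluorescence ratio not unusually high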;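 note: choline stimulus applied at its EC90 after an EC20 pre-addition; B-score computed on integrated fluorescence ratio after choline addition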
# Target sequence (Q9GZV3 whole entry, looked up): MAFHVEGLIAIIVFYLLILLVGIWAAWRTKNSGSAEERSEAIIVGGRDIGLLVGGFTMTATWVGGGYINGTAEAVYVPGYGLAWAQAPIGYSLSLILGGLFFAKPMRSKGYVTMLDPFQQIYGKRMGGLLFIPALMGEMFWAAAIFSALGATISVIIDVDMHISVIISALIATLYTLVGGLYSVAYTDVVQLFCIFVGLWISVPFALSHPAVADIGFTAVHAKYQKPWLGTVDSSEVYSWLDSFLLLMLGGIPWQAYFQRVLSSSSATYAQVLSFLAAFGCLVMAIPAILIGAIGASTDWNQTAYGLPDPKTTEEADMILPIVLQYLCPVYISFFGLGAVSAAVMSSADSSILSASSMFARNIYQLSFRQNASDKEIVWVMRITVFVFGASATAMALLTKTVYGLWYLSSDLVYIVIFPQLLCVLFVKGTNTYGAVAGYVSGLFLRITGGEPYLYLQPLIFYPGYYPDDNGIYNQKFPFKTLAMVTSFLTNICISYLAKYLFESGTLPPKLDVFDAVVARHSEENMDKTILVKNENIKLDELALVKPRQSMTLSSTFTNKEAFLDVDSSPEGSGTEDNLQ
# CHT allo act: CHT positive allosteric modulators, primary screen, cell-based, membrane potential dye, choline EC20; High affinity choline transporter 1 (Homo sapiens), Q9GZV3; CHT-expressing cells; hits give high values; LV-AA mutant CHT in HEK293 cells; B-score at 10 µM; 310,000 tested, 0.49% active;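 active = initial fluorescence not abnormally high and integrated response B-score, plate-corrected, over 3 SD above library mean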
# MIN6 prolif: inducers of MIN6 beta-cell proliferation, primary screen, ATP luminescence, uHTS | 330,000 tested, 0.29% active | MIN6 cells proliferation, ATPlite luminescence, 48 h; cells starved in 0.2% serum; 100% = growth in 10% serum | proliferation, % at 10 µM;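 active = compounds whose signal lies at least 3.5 SD above the mean of all wells on their plate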;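 note: 0% = DMSO-treated cells in low-serum medium and 100% = 10% serum control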
# H9c2 TAG inh: inhibitors of triacylglycerol accumulation, primary screen, cell-based, uHTS, fluorescence, H9c2; H9c2 cells, Nile Red lipid (TAG) fluorescence; cells loaded with 200 µM oleic acid; inhibition, % at 12.5 µM; 230,000 tested, 0.66% active; AID 651582, 2012;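 active = pattern-corrected inhibition of lipid staining of at least 50% with the nuclear-stain viability signal not falling by more than 50%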;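 note: 0% = DMSO wells and 100% = triacsin C control wells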
# CHT act confirm: CHT activators, confirmation, cell-based, membrane potential dye, duplicate; shares compounds with CHT allo act; activation, % at 10 µM; 2,500 tested, 91% active; CHT-expressing cells, membrane potential dye fluorescence (FDSS); % of choline EC20–EC90 response window; HEK293 expressing CHT LV-AA mutant; choline added at its EC20;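 active = primary screen active, with duplicate mean activation above negative control mean plus 3 SD, cut at about 11% in these data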
# HEK293 MP dye: membrane potential response in parental HEK293 cells, counter-screen for CHT activator project, cell-based, membrane potential dye; ratio readout change at 10 µM, hits read low; 2,500 tested, 62% active; shares compounds with CHT allo act; membrane potential dye fluorescence (FDSS); measured after EC20 choline addition; AID 623908, 2012;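 active = duplicate-averaged ratio beyond 3 SD from buffer wells, up or down, though filed actives are nearly all decreases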
# * = called active by the depositor; i = inactive; nt = not tested or not shown. In the library only some 1.7% were active in any assay of this set; here they are far more common.
SMILES,CHT block,CHT allo act,MIN6 prolif,H9c2 TAG inh,CHT act confirm,HEK293 MP dye
CC(OC(=O)CC(NC(=O)c1ccccc1Cl)c1ccccc1)C(=O)Nc1cccc(Cl)c1Cl (centres undefined),i,i,-4,-4,31*,i
C#CCOCCOCCOCCNc1nc(N2CCN(C(=O)[C@H](CCCCN)n3cc([C@@H](N)C(C)CC)nn3)CC2)nc(N2CCN(C(=O)[C@H](CCCCN)n3cc([C@@H](N)CC(C)C)nn3)CC2)n1 (some centres undefined),i,6.5*,-4,-41,38*,-37*
O=C(Cc1ccc(-c2ccccc2)cc1)Nc1ncccc1O,i,i,0,nt,nt,nt
COc1ccccc1NC(=O)CS(=O)(=O)c1cn(CC(=O)N2CCCC2)c2ccccc12,i,i,-2,-1,nt,nt
O=C(N/N=C/c1cccn1-c1cccc(C(=O)O)c1)Nc1ccccc1,i,i,0,nt,nt,nt
COC(=O)c1ccc(C)c(NS(=O)(=O)c2ccc(OC)cc2)c1,i,8.1*,-4,nt,48*,i
CC(C)CN(CC(C)C)CC(O)COc1ccccc1Br (centres undefined),i,i,0,nt,nt,nt
CCn1cnc2cc(NCc3ccc(Cl)cc3)ccc21,i,i,5,nt,nt,nt
Clc1ccc2c(N3CCOCC3)ccnc2c1,i,i,4,-5,50*,-50*
CN(C)CCCNc1c2c(nc3ccccc13)CCC2,i,i,1,nt,62*,-66*
COc1ccccc1CNC(=O)COc1cc2c(c3oc(=O)cc(C)c13)CCC(C)(C)O2,i,i,0,nt,24*,i
O=C(Nc1ccc2c(c1)OCO2)c1csc([C@H]2C[C@H](O)[C@@H](CO)O2)n1,nt,nt,nt,-6,nt,nt
CN(C)c1ccnc2sc3c(NCC(O)CO)ncnc3c12 (centres undefined),i,6.7*,-1,12,50*,-44*
Cn1c(=O)c2c(-c3ccccc3)n(CCCN3CCOCC3)cc2n(C)c1=O,i,i,-3,nt,79*,-52*
Cc1nn(C)c(C)c1CN(C)S(=O)(=O)c1ccc(F)cc1,i,i,-2,-7,nt,nt
CC1CCCCC1NC(=O)Cn1cc([N+](=O)[O-])ccc1=O (centres undefined),nt,nt,-1,-3,nt,nt
c1cncc(-c2cn(C[C@H]3CC[C@@H]([C@@H]4CC[C@H](Cn5cc(-c6cccnc6)nn5)O4)O3)nn2)c1,i,i,-5,20,nt,nt
Cc1cccc(C)c1NC(=O)N1CCC(n2cnc3ccccc32)CC1,i,i,-1,29,nt,nt
CC1(C(=O)Nc2ccccc2)Cc2c(-c3ccc4c(c3)OCO4)ccnc2O1 (centres undefined),nt,nt,nt,-6,nt,nt
CN(Cc1ccccc1)C(=O)c1nc2ccccn2c1CN1CCC(N2CCOCC2)CC1,i,i,-2,0,nt,nt
CC(C)CCN1C(Nc2ccccc2)=NC[C@@H]1Cc1ccccc1,i,7*,-1,-9,21*,i
Cc1cccc(C)c1OCC(=O)Nc1cccc(-c2nnc(-c3ccccc3)o2)c1,i,i,-5,nt,29*,i
COc1ccc(Cc2noc(=O)[nH]2)cc1,nt,nt,nt,-3,nt,nt
COC(=O)[C@@H](Cc1c[nH]c2ccccc12)NC(=O)c1ccc2c(c1)OCO2,i,i,-3,nt,nt,nt
O=C(CSc1nnc(NC(=O)C2CCC2)s1)Nc1ccccc1F,i,i,-6,nt,nt,nt
SMILES,CHT block,CHT allo act,MIN6 prolif,H9c2 TAG inh,CHT act confirm,HEK293 MP dye
Cc1cc(C)n2[nH]c(=O)c(N=Nc3ccc(S(N)(=O)=O)cc3)c2n1,i,9.2*,1,31,70*,-81*
COc1cc(-c2noc(C)c2C#Cc2ccccn2)cc(OC)c1OC,i,9.5*,3,70*,30*,i
Cc1cccc(N=Nc2c(C)c(C#N)c(O)[nH]c2=O)c1,i,i,4,nt,nt,nt
CCC(=O)N1CCN(c2ccnc3cc(Cl)ccc23)CC1,i,7.6*,5,9,68*,-63*
C=Cn1cc[n+](CC(=O)C(C)(C)C)c1,i,i,-2,nt,nt,nt
Fc1ccc(Cn2nnnc2C(c2cccs2)N2CCN(C3CCCCC3)CC2)cc1 (centres undefined),i,i,-5,0,40*,-25*
Cc1cccc2c(=O)cc(C)n(CC(=O)N3CCCCC3)c12,i,7.6*,-3,-1,62*,-70*
COc1ccc(NC(=O)c2cccc(Oc3ccc([N+](=O)[O-])cc3Cl)c2)cc1,i,i,-5,-3,nt,nt
O=[N+]([O-])c1ccc(/C=C/C2=NN(c3ccccc3)C(c3ccco3)C2)cc1 (centres undefined),i,15*,nt,nt,51*,i
CC1CCN(CCCNC(=O)c2ccc(CSCc3cccc(Cl)c3)o2)CC1,i,8.3*,-5,nt,49*,-35*
COc1ccc(CN2CCNC(=O)C2CC(=O)NCCN2CCCCC2=O)c(F)c1 (centres undefined),i,i,0,10,nt,nt
Oc1[nH]c2ccc(Br)cc2c1N=NC(=S)NCC1CCCO1 (centres undefined),i,i,-6,17,nt,nt
Cc1sc2nc(CN3CCCC3)nc(N3CCC(C(N)=O)CC3)c2c1C,i,8.9*,1,14,67*,-54*
CCC(C)(C)NC(=O)C(c1ccccc1)N(Cc1cccs1)C(=O)Cn1nnc2ccccc21 (centres undefined),i,i,-5,1,19*,i
FC(F)(F)c1ccc(Oc2ccc3cc(Br)ccc3c2)nc1,i,i,-3,nt,nt,nt
CNc1cc(C)nc(N2CCOCC2)n1,i,i,-1,-2,53*,-43*
CC(=O)c1c(C)nc2ccccc2c1N,i,8.6*,-3,0,56*,-44*
O=C(NCc1cccnc1)c1ccc2sc([C@H]3C[C@H](O)[C@@H](CO)O3)nc2c1,nt,nt,nt,15,nt,nt
CCOC(=O)C1CCCN(C(=S)Nc2cccc(Cl)c2)C1 (centres undefined),i,i,0,nt,nt,nt
Cc1ccccc1N=CC=C1OC(C)(C)C(C)(C)O1,i,i,-3,nt,nt,nt
Cc1sc(NC(=O)C2CC=CCC2C(=O)O)c(C(=O)OC(C)C)c1C (centres undefined),i,i,1,2,nt,nt
CN1CCN(c2ccccc2NC(=O)c2ccc(N3CCCC3)c([N+](=O)[O-])c2)CC1,i,i,0,8,18*,-44*
FC(F)Sc1ccc(-n2c(-c3ccc(Cl)cc3)c[n+]3c2CCC3)cc1,i,6.3*,-5,-30,30*,-35*
COc1ccc(S(=O)(=O)N2CCOC2CNC(=O)C(=O)NCc2ccccn2)cc1OC (centres undefined),nt,nt,nt,4,nt,nt
